Among all 370,000 compounds or so, about 150 (0.041%) were called active. Roughly 14% stayed inconclusive and do not appear here. Calls follow the shape of the dose curve; as a rule, active = well fitted inhibition curve with a large enough effect; inconclusive = small, poorly fitted or top-dose-only effect; inactive = flat fitted curve, though single readings scatter. This excerpt belongs to a sample that is enriched for actives.
Potency is read from the fitted curve at half-maximal effect.

For this experiment, the target named is Beta-lactamase (Escherichia coli (strain K12)) (UniProt P00811). The experiment in a line: qHTS Inhibitors of AmpC Beta-Lactamase (assay with detergent). Also: nearly all actives have a fitted effect of over 25% in size.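 As to activity change, negative = inhibition: 0% = no-compound wells and -100% = no-enzyme wells.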 As to conditions: AmpC hydrolysis of nitrocefin, absorbance 480 nm, 0.01% Triton; series mostly up to 114 µM; activity change, negative = inhibition: at the top concentration. How it is done: NIH Molecular Libraries Probe Production Network [MLPCN] NIH Chemical Genomics Center [NCGC] Assay Provider: Professor Brian Shoichet, UCSF Assay Overview: This aggregation profiling approach exploits the sensitivity of aggregate formation to detergent. Inhibition of b-lactamase is measured in the presence and absence of 0.01% Triton X-100. This particular assay had the prescence of 0.01% Triton X-100. See Pubchem assay "Promiscuous and Specific Inhibitors of AmpC Beta-Lactamase (assay without detergent)" for related screen. Compounds that inhibit only in the absence of detergent are considered likely promiscuous aggregators. A screen of 1,030 compounds was performed in Brian Shoichet's lab in 96-well format. AmpC activity was measured by following the absorbance at 480 nm. Nitrocefin is a chromogenic substrate: while nitrocefin is yellow (lmax 390 nm), the product of its hydrolysis is red (lmax 486 nm, 17,000 M-1). AmpC beta lactamase was provided by Shoichet Lab, UCSF.
Beta-lactamase (Escherichia coli (strain K12)), sequence (P00811 whole entry, looked up): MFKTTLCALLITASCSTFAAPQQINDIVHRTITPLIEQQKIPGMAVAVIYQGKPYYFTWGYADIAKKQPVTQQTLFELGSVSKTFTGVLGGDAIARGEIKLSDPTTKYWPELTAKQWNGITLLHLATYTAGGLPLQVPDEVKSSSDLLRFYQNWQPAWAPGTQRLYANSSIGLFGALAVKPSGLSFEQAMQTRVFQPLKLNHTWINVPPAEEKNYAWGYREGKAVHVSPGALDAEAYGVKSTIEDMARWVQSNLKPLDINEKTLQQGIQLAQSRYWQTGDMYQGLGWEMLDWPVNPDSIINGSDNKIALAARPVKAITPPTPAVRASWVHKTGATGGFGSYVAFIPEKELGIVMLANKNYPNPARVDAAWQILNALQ
Buffer: 20 mM phosphate buffer, pH 7.0 Triton X-100: No Detergent screen: 0.0001%, Detergent screen: 0.01%. Reagents/Controls: Buffer in columns 3 and 4 as negative control (no enzyme). 5.3 nM AmpC in columns 1, 2, 5-48. Titration of UCSF compound 9 control (from 10 mM, then 1:2) pin-transferred to column 2. Column 1 is neutral (100% activity). Assay Steps: Six uL of reagents were dispensed to 1536-well Greiner black clear bottom plates. Compounds and controls (23 nL) were transferred via Kalypsys PinTool. The plates were incubated for 15 min at room temperature, and then 2 uL of 800 uM solution of nitrocefin was added to start the reaction. The plates were immediately transferred to and read every 20 seconds for 4 min on ViewLux (Perkin-Elmer) High-throughput CCD imager using 480 nm absorbance protocol. During dispense, reagent bottles were kept submerged into 4 deg C water bath. Keywords: NIH Roadmap, MLSCN, MLI, MLSMR, qHTS, NCGC, AmpC Beta-Lactamase, Aggregation
A general note: Quantitative high-throughput screening tests each substance at several concentrations.
As for `COc1cccc(N(C(=O)CNC(=O)c2ccco2)C(C(=O)NC2CCCCC2)c2cccnc2)c1` (centres undefined), the “activity change, negative = inhibition” value was -8.32% (inactive).
With `CSc1ccccc1-c1nnc(NC(=O)c2ccc3c(c2)OCCO3)o1`, the “activity change, negative = inhibition” value is 5.64% (inactive).
Consider `COc1cc(-c2cc3n(C)c(C)c(CCC(=O)Nc4ccc(F)cc4)c(=O)n3n2)cc(OC)c1OC`, for which the “activity change, negative = inhibition” value was -3.72% (inactive).
As to `COc1ccc(-c2nc3ccccc3s2)cc1NC(=O)COc1ccccc1C`, the “activity change, negative = inhibition” value was 1.82% (inactive).
Regarding `COc1ccc(CCNc2ncnc3onc(-c4ccc(Cl)cc4)c23)c(OC)c1`, the “activity change, negative = inhibition” value was 9.52% (inactive).
Consider `COc1ccc(NC(=O)CCN2CCN(CCO)CC2)cc1`, for which the “activity change, negative = inhibition” value was 1.07% (inactive).
On the same count and under the same terms, the same measure for `CCOc1cccc(NC(=O)CSc2ncc(-c3ccc(Cl)cc3)[nH]2)c1`: 14.7% (inactive); for `Cc1ccc(S(=O)(=O)c2c(Nc3cccc(Cl)c3)sc(C(=O)c3ccc4c(c3)OCO4)c2N)cc1`: 28.1% (inactive).
Still for that read-out and setting: the same measure for `COCCn1c(CCC(=O)Nc2cc(C)ccc2C)nc2cccnc21`: 17.5% (inactive); for `CCN(CC)S(=O)(=O)c1ccc2c(c1)N(CC(=O)NCC(C)c1ccccc1)C(=O)CO2` (centres undefined): 18.7% (inactive); for `Nc1ccc(Nc2cc(O)c3ncccc3c2)cc1`: -4.05% (inactive).
Still for that read-out and setting: the figure for `CSc1nc(=O)c2c(n1C)NC(=O)CC2c1ccccc1OC(C)C` (centres undefined) is 5.75% (inactive).
Turning to `CC(=O)N1CCCc2cc(S(=O)(=O)Nc3ccc(Cl)cc3F)ccc21`, the “activity change, negative = inhibition” value was -0.767% (inactive).
Consider `O=C(/C=C/c1ccccc1)Nc1cc(-c2nc3cc(Cl)ccc3o2)ccc1Cl`, for which the “activity change, negative = inhibition” value was -2.1% (inactive).
With `COc1ccc(Cn2ccnc2SCC(=O)Nc2ccc3c(c2)OCO3)cc1`, the “activity change, negative = inhibition” value is 5.64% (inactive).
Turning to `CCn1c(CN2CCC(C)CC2)nc2cc(NC(=O)c3ccccc3[N+](=O)[O-])ccc21`, the “activity change, negative = inhibition” value is 22.8% (inactive).
On to `Nc1ccc2nc3c(=O)[nH]c(=S)[nH]c3nc2c1`, for which the Potency was 50.1 µM (active).
For `Cc1nnc(N2CCCC(C(=O)NCCN(C)C)C2)c2nn(-c3ccccc3)c(C)c12` (centres undefined), the “activity change, negative = inhibition” value was 1.73% (inactive).
The same measure, in the same setting: the figure for `Clc1ccc(CSc2nncn3c2cc2occc23)cc1` is -10.9% (inactive).
Turning to `Cc1c(-c2nc(-c3ccc4c(c3)OCO4)no2)nnn1-c1ccc(Br)cc1F`, the “activity change, negative = inhibition” value is 3.22% (inactive).
Turning to `Cc1cccc(NC(=O)Cn2c(C(F)(F)F)nc3ccccc32)c1C`, the “activity change, negative = inhibition” value is 5.01% (inactive).
For `COc1ccc(-c2cccc(NS(=O)(=O)c3cc(C)c(OC)c(C)c3C)c2)nn1`, the “activity change, negative = inhibition” value was 11.2% (inactive).
On to `COc1ccc(CCC(=O)NCCc2csc(-c3ccc(Cl)cc3)n2)cc1`, for which the “activity change, negative = inhibition” value was 2.64% (inactive).
As to `Cc1ccc(-c2cn3c(n2)sc2cc(C(=O)NCc4cccs4)ccc23)c(C)c1`, the “activity change, negative = inhibition” value is 13.4% (inactive).
The same measure, in the same setting: the same measure for `Cc1cccc(N2CCN(C(=O)c3oc(=O)c4ccccc4c3-c3ccccc3)CC2)c1C`: -1.7% (inactive).
Same read-out and setting: the figure for `Cc1ccc(NC(=O)c2cc3cc(C)ccc3n2C)cc1` is -3.66% (inactive); for `COc1ccc(OC)c(NC(=O)Cn2c(=O)n(Cc3ccccc3)c(=O)c3ccccc32)c1` it is 5.51% (inactive).
Same read-out and setting: the figure for `CCOC(=O)c1c(C)oc2nc(C)nc(N3CCN(c4ccc(OC)cc4)CC3)c12` is 13.8% (inactive).
For `CCC(=O)N1CCc2cc(Br)cc(S(=O)(=O)Nc3ccc(C)cc3C)c21`, the “activity change, negative = inhibition” value was 4.3% (inactive).
`Cc1ccc(NC(=O)c2cc(S(=O)(=O)NCCC3=CCCCC3)ccc2F)cc1C`: the “activity change, negative = inhibition” value is -2.66% (inactive).
For the compound `Cc1ccccc1OCc1ccc(-c2nc(C#N)c(N3CCCCC3)o2)o1`, the “activity change, negative = inhibition” value is 0.568% (inactive).
With `Cc1cc(Nc2cccc(C(F)(F)F)c2)nc2ccc(NC(=O)c3ccc(=O)[nH]c3)cc12`, the “activity change, negative = inhibition” value is 1.63% (inactive).
For the compound `Cc1cc(C)c(NC(=O)c2cc3sc(Cl)cc3n2C)c(C)c1`, the Potency was 56.2 µM (active).
As to `Cc1ccc(C)c(S(=O)(=O)c2nnn3c2nc(N2CCOCC2)c2sccc23)c1`, the “activity change, negative = inhibition” value was 9.64% (inactive).
Still for that read-out and setting: the figure for `Cc1ccc2cccc(NC(=O)c3ccc(OC(C)C)cc3)c2n1` is -6.92% (inactive); for `Fc1ccc(C(Nc2ccc(Cl)c(C(F)(F)F)c2)c2nnc(-c3ccccc3)o2)cc1` (centres undefined) it is 5.04% (inactive); for `CCCCN1CC(c2nc3ccccc3n2CCCCOc2ccc(C)cc2C)CC1=O` (centres undefined) it is 20.3% (inactive).
Still for that read-out and setting: the figure for `CC(C)(C)NC(=O)C(c1ccncc1)N(C(=O)CNC(=O)c1ccco1)c1ccc2c(c1)OCO2` (centres undefined) is -14.3% (inactive).
For `COc1cc(NC(=O)c2noc3c2CSc2ccccc2-3)cc(OC)c1OC`, the “activity change, negative = inhibition” value is 22.2% (inactive).
In the case of `Cc1ccc(NC(=O)Cc2ccc(NC(=O)N3CCCCc4ccccc43)cc2)cc1`, the “activity change, negative = inhibition” value is 3.85% (inactive).
Consider `CC1=C(c2ccc(C)cc2)S(=O)(=O)NC1=NCCCN1CCN(c2cc(C)ccc2C)CC1`, for which the “activity change, negative = inhibition” value was 19.9% (inactive).
Same read-out and setting: the same measure for `CCOc1ccc(-c2n[nH]c3c2C(c2ccccc2OC)N(c2ccc(Br)cc2)C3=O)cc1` (centres undefined): -2.45% (inactive); for `CCn1c(C(=O)Nc2cc(Cl)ccc2C)cc2sc(Cl)cc21`: 16.5% (inactive).
Consider `COc1ccc(-c2cc(C(F)(F)F)n3nc(-c4ccccc4)cc3n2)cc1OC`, for which the “activity change, negative = inhibition” value is 0.338% (inactive).
As for `CCOc1ccc(C(NC(=O)c2cc(OC)c(OC)c(OC)c2)c2cc(Cl)c3cccnc3c2O)cc1` (centres undefined), the “activity change, negative = inhibition” value is -6.18% (inactive).
As for `CC(C)(C)c1cc(CN2CCN(CCC#N)CC2)cc(C(C)(C)C)c1O`, the Potency was 35.5 µM (active).
For `Cc1ccc2c(=O)c(C(=O)c3ccc(Cl)cc3)cn(CC(=O)NC3CCCCC3)c2n1`, the “activity change, negative = inhibition” value is 18.9% (inactive).
Still for that read-out and setting: the figure for `O=C(c1cccs1)c1cn(CCOc2ccc(Cl)cc2)c2ccccc12` is -3.12% (inactive); for `CCOC(=O)c1c(NC(=O)c2ccc(S(=O)(=O)N(CC)CC)cc2)sc2c1CCCCC2` it is -9.3% (inactive).

Values taken from PubChem BioAssay AID485294 (National Center for Advancing Translational Sciences (NCATS), 2010).
